Assay results from PMC4552634, “A New Set of Chemical Starting Points with Plasmodium falciparum Transmission-Blocking Potential for Antimalarial Drug Discovery” (PLoS ONE, 2015).
Out of some 13,000 compounds screened, about 3,200 (25%) showed an effect of 50% or more. The list shows a part of the results.

What follows are molecules tested on P. falciparum stage V gametocytes. Details: 48 h, 5 µM; inhibitor.
Set-up: BacTiter-Glo ATP luminescence viability of purified stage V gametocytes in 384-well plates, per cent inhibition versus DMSO
In the case of O=C(Nc1cccc(F)c1)NC1CCN(c2ccnc3cc(Cl)ccc23)CC1 [TCMDC-133569], the “% Inhibition” value is reported as -8.116%.
In the case of NS(=O)(=O)c1cccc(Br)c1 [TCMDC-123819], the “% Inhibition” value is reported as -1.825%.
With CN(c1cc(NC(=O)c2ccc(F)cc2)ccn1)C1CCN(Cc2cccc(O)c2)CC1 [TCMDC-134966] the “% Inhibition” value was -19%.
With CCCCCCNC(=O)C1Cc2c([nH]c3cc(Cl)ccc23)C2(CCN(CCC)CC2)N1 (stereo not drawn) [TCMDC-141297] the “% Inhibition” value was -77.49%.
COc1ccc(-c2nc3c4cc(I)ccc4c4ccccc4c3[nH]2)cc1 [TCMDC-124198] was tested, and the “% Inhibition” value was -15.52%.
With COc1cc2nc(NCc3nc4ccccc4[nH]3)nc(N)c2cc1OC.Cl [TCMDC-131892] the “% Inhibition” value was 36.75%.
In the case of O=C(/C=C/c1ccc(Cl)c(Cl)c1)NCCCCCN1CCC(C(=O)Nc2ccc(Cl)c(Cl)c2)CC1 [TCMDC-136124], the “% Inhibition” value is reported as 40.37%.
In the case of Cc1cc(N[C@@H](Cc2ccccc2)C(=O)Nc2ccccc2)nc(NCCc2cccs2)n1 [TCMDC-134814], the “% Inhibition” value is reported as 131.2%.
With O=C(N[C@H]1CCN(Cc2ccc(OC3CCN(Cc4ccccc4)CC3)c(Cl)c2)C1)c1ccc(Cl)c(Cl)c1 [TCMDC-140277] the “% Inhibition” value was 30.17%.
c1ccc(C(c2ccccc2)N2CCN(C(c3cccnc3)c3nnnn3C3CCCC3)CC2)cc1 (stereo not shown) [TCMDC-123571] was tested, and the “% Inhibition” value was -4.144%.
For COc1ccc(CN2CCC(N3CCc4cc(NC(=O)c5cc(C)on5)ccc43)C2)cc1Cl (stereo not drawn) [TCMDC-135080], the “% Inhibition” value was -33.25%.
For O=S(=O)(NCCN1CCCC1)c1ccc(-c2cccc(CNCCc3cccs3)c2)cc1 [TCMDC-132374], the “% Inhibition” value was 64.21%.
COc1ccc2c(ccc3c2ncc2c(=O)n(-c4ccccc4)[nH]c23)c1 [TCMDC-142015] was tested, and the “% Inhibition” value was 8.903%.
With O=C(CCc1ccccc1)NC(c1ccc(Cl)cc1)c1ccc2cccnc2c1O (stereo not shown) [TCMDC-123537] the “% Inhibition” value was 82.06%.
O=C(Cn1c(CCc2cccc(F)c2F)cc(=O)c2cccnc21)N(CCn1ccnc1)Cc1ccc(-c2ccc(C(F)(F)F)cc2)cc1 [TCMDC-141474] was tested, and the “% Inhibition” value was 11.29%.
O=C(CSc1nc(-c2ccccc2Cl)ns1)Nc1cccc(F)c1 [TCMDC-124549] was tested, and the “% Inhibition” value was 39.34%.
COc1cc(NC(=O)c2sc(-c3ccc(Cl)cc3)cc2NC(=O)CN2CC[C@@H](O)C2)ccc1OCCN1CCCC1 [TCMDC-135380] was tested, and the “% Inhibition” value was 114.3%.
With CN(C)Cc1cccc(CNC(=O)c2sccc2OCc2ccc(Cl)cc2)c1 [TCMDC-133072] the “% Inhibition” value was 41.43%.
With c1ccc(C(OCCC2CCN(Cc3cccnc3)CC2)c2ccccc2)cc1 [TCMDC-136045] the “% Inhibition” value was 0.3767%.
With Nc1nonc1-c1nc2c(-c3cccc(Cl)c3)nccc2n1CCCNC(=O)Cc1ccc(Cl)cc1 [TCMDC-135207] the “% Inhibition” value was 32.87%.
In the case of Cc1ccc(C)c(-n2c(SCC(=O)Nc3ccc(C(N)=O)cc3)nnc2-c2cccc(Cl)c2)c1 [TCMDC-124332], the “% Inhibition” value is reported as 36.9%.
In the case of CCOc1cc(C)ccc1N1CCN(CCN2CCC(NC(=O)c3ccc(-c4ccc(C#N)cc4)cc3)CC2)CC1 [TCMDC-138866], the “% Inhibition” value is reported as 88.4%.
With CN(C)CCCNc1nccc(N(C)c2ccc(NC(=O)Nc3cc(C(F)(F)F)ccc3F)cc2)n1 [TCMDC-141633] the “% Inhibition” value was 100.7%.
For Cc1cccc(Cn2c(C(N)=O)nn(-c3ccc([N+](=O)[O-])cc3C#N)c2=S)c1 [TCMDC-134720], the “% Inhibition” value was 78.61%.
CCOc1ccc(-c2nonc2NC(=O)c2ccc(Cl)cc2)cc1OCC [TCMDC-125210] was tested, and the “% Inhibition” value was 29.52%.
